Legend:
Assay in all cases: log2 ratio of Biotin-Ahx-Ub-VS probe labelling (compound/DMSO); higher = less target engagement, active = hit call of the paper (q ≤ 0.05, log2 ratio ≤ -1)
Conditions in all cases: treatment time: 3 h
[1] = compound: CCC1N(CCc2sccc12)C(=O)CCl
How it was run: (§1)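 HEK293T lysate (495 µg per sample, in Tris/CHAPS/IGEPAL buffer with protease inhibitors) was exposed in triplicate to compound at 50 or 200 µM, or to DMSO, for 3 h, then to Biotin-Ahx-Ub-VS (0.5 µM final) for 1 h. The labelled DUBs were enriched on NeutrAvidin, digested with LysC and trypsin, and analysed by diaPASEF LC-MS/MS. Average base-two log ratios of compound over DMSO came from median-normalised label-free quantities by unpaired t-test. Only proteins with at least 2 unique peptides were used.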

[2] = compound: CN1c2ccccc2C(CS1(=O)=O)NC(=O)CCl
How it was run: as §1

[3] = compound: Cl.ClCC(=O)N1CCc2ncncc2C1
How it was run: as §1

[4] = compound: Cl.Cn1ncc2C(CCCc12)NC(=O)CCl
How it was run: as §1

[5] = compound: ClCC(=O)NC1CCOc2ccccc12
How it was run: as §1

[6] = compound: ClCC(=O)NC1CCCc2ccccc12
How it was run: (§2)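 HEK293T lysate (495 µg per sample, in Tris/CHAPS/IGEPAL buffer with protease inhibitors) was treated in triplicate with compound over a concentration series or DMSO for 3 h, then with Biotin-Ahx-Ub-VS (0.5 µM final) for 1 h. Labelled DUBs were NeutrAvidin-enriched, digested with LysC and trypsin, and run by diaPASEF LC-MS/MS. Spectronaut label-free protein quantities were global-median-normalised. Values are average log2 ratios compound/DMSO from an unpaired t-test, using proteins with ≥2 unique peptides.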

[7] = compound: ClCC(=O)N[C@@H]1CCCc2ccccc12
How it was run: as §2

[8] = compound: ClCC(=O)N[C@H]1CCCc2ccccc12
How it was run: as §2

[9] = compound: CCC1N(CCc2cc(OC)c(Cl)cc12)C(=O)CCl
How it was run: as §1

[10] = compound: CCCC1N(CCc2cc(OC)c(OC)cc12)C(=O)CCl
How it was run: as §1

[11] = compound: CN(Cc1cccc(Br)c1)C(=O)CCl
How it was run: as §1

[12] = compound: CN(Cc1ccccc1)C(=O)CCl
How it was run: as §1

[13] = compound: COc1ccc(CN(C)C(=O)CCl)cc1
How it was run: as §1

[14] = compound: COc1cccc(CN(CCCc2ccccc2)C(=O)CCl)c1
How it was run: as §1

[15] = compound: ClCC(=O)N1CCc2cc(Cl)c(Cl)cc2C1
How it was run: as §1

[16] = compound: ClCC(=O)N1CCc2nc(ncc2C1)-c1ccccc1
How it was run: as §1

[17] = compound: ClCC(=O)N1CCc2nocc2C1
How it was run: as §1

[18] = compound: ClCC(=O)N1CCc2scc(Br)c2C1
How it was run: as §1

[19] = compound: ClCC(=O)NC(C1CCCC1)c1cccs1
How it was run: as §1

Measured: log2 ratio of Biotin-Ahx-Ub-VS probe labelling

ALG13 (UniProt Q9NP73)
Sequence of UniProt Q9NP73 (Q9NP73 whole entry): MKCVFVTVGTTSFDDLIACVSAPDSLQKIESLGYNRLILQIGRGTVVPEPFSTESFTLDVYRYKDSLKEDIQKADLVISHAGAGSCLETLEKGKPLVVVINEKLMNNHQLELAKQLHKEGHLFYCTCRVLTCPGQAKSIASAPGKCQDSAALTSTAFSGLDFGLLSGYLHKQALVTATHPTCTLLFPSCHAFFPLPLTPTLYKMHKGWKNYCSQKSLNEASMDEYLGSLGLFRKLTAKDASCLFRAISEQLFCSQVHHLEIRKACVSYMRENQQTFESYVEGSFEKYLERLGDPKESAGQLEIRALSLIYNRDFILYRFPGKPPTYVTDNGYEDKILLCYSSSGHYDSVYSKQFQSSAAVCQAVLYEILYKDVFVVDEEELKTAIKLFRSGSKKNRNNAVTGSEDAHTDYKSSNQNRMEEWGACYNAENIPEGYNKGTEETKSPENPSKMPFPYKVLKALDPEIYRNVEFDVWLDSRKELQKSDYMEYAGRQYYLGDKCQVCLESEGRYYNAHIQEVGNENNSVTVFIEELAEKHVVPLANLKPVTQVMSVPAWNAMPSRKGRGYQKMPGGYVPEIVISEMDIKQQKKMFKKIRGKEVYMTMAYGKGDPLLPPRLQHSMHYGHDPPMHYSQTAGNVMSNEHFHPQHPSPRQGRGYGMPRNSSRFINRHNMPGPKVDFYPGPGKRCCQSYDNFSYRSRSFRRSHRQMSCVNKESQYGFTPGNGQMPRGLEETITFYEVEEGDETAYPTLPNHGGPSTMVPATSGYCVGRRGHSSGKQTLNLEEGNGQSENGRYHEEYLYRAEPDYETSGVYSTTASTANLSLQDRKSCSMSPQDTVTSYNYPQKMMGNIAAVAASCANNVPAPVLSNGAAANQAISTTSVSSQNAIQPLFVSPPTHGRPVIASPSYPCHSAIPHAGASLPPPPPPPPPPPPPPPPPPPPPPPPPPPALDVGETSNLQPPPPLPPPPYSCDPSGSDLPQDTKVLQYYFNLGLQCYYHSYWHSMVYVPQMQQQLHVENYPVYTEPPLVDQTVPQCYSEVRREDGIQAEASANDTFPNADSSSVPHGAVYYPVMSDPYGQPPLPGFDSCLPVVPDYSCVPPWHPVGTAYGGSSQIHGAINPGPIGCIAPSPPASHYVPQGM
inactive: [1]; compound concentration: 50uM 0.393 | [1]; compound concentration: 200uM 0.533 | [2]; compound concentration: 50uM 0.284 | [2]; compound concentration: 200uM 0.203 | [3]; compound concentration: 50uM 0.0225 | [3]; compound concentration: 200uM 0.439 | [4]; compound concentration: 50uM 0.238 | [4]; compound concentration: 200uM -0.0439 | [5]; compound concentration: 50uM 0.11 | [5]; compound concentration: 200uM 0.324 | [6]; compound concentration: 0.78uM 0.19 | [6]; compound concentration: 1.56uM 0.107 | [6]; compound concentration: 3.13uM -0.625 | [6]; compound concentration: 6.25uM -0.155 | [6]; compound concentration: 12.5uM -0.336 | [6]; compound concentration: 25uM -0.19 | [6]; compound concentration: 50uM -0.356 | [6]; compound concentration: 100uM 0.221 | [6]; compound concentration: 200uM -0.15 | [7]; compound concentration: 0.78uM 0.187 | [7]; compound concentration: 1.56uM 0.128 | [7]; compound concentration: 3.13uM 0.146 | [7]; compound concentration: 6.25uM 0.328 | [7]; compound concentration: 12.5uM 0.0757 | [7]; compound concentration: 25uM -0.0189 | [7]; compound concentration: 50uM -0.26 | [7]; compound concentration: 100uM -0.0849 | [7]; compound concentration: 200uM 0.156 | [8]; compound concentration: 0.78uM 0.0472 | [8]; compound concentration: 1.56uM -0.48 | [8]; compound concentration: 3.13uM 0.0655 | [8]; compound concentration: 6.25uM -0.00893 | [8]; compound concentration: 12.5uM -0.0224 | [8]; compound concentration: 25uM 0.337 | [8]; compound concentration: 50uM -0.216 | [8]; compound concentration: 100uM 0.0146 | [8]; compound concentration: 200uM -0.203 | [9]; compound concentration: 50uM 0.0103 | [9]; compound concentration: 200uM 0.0355 | [10]; compound concentration: 50uM 0.0738 | [10]; compound concentration: 200uM 0.242 | [11]; compound concentration: 50uM 0.0661 | [11]; compound concentration: 200uM -0.148 | [12]; compound concentration: 50uM 0.171 | [12]; compound concentration: 200uM 0.0619 | [13]; compound concentration: 50uM 0.45 | [13]; compound concentration: 200uM 0.0354 | [14]; compound concentration: 50uM 0.162 | [14]; compound concentration: 200uM -0.285 | [15]; compound concentration: 50uM 0.247 | [15]; compound concentration: 200uM 0.454 | [16]; compound concentration: 50uM 0.157 | [16]; compound concentration: 200uM -0.117 | [17]; compound concentration: 50uM 0.493 | [17]; compound concentration: 200uM -0.0466 | [18]; compound concentration: 50uM 0.393 | [18]; compound concentration: 200uM 0.369 | [19]; compound concentration: 50uM -0.273 | [19]; compound concentration: 200uM 0.0789

— the supplement of paper PMC11732987, “Enantioselective OTUD7B fragment discovery through chemoproteomics screening and high-throughput optimisation” (Communications Chemistry, 2025)
